About 14,000 (4.5%) of roughly 310,000 compounds showed an effect of 50% or more. Effects have a minus sign here. The entries come from a sample that favours strong results as a whole.
biological target: human ether-à-go-go-related gene (hERG) potassium channel (human, UniProt Q12809); assay: primary screen, population patch clamp on CHO cells stably expressing hERG; higher = less effect of the substance
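Also: peak tail current of the secondary pulse compared with the same well before compound.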

Sequence of human ether-à-go-go-related gene (hERG) potassium channel (Q12809 whole entry, looked up): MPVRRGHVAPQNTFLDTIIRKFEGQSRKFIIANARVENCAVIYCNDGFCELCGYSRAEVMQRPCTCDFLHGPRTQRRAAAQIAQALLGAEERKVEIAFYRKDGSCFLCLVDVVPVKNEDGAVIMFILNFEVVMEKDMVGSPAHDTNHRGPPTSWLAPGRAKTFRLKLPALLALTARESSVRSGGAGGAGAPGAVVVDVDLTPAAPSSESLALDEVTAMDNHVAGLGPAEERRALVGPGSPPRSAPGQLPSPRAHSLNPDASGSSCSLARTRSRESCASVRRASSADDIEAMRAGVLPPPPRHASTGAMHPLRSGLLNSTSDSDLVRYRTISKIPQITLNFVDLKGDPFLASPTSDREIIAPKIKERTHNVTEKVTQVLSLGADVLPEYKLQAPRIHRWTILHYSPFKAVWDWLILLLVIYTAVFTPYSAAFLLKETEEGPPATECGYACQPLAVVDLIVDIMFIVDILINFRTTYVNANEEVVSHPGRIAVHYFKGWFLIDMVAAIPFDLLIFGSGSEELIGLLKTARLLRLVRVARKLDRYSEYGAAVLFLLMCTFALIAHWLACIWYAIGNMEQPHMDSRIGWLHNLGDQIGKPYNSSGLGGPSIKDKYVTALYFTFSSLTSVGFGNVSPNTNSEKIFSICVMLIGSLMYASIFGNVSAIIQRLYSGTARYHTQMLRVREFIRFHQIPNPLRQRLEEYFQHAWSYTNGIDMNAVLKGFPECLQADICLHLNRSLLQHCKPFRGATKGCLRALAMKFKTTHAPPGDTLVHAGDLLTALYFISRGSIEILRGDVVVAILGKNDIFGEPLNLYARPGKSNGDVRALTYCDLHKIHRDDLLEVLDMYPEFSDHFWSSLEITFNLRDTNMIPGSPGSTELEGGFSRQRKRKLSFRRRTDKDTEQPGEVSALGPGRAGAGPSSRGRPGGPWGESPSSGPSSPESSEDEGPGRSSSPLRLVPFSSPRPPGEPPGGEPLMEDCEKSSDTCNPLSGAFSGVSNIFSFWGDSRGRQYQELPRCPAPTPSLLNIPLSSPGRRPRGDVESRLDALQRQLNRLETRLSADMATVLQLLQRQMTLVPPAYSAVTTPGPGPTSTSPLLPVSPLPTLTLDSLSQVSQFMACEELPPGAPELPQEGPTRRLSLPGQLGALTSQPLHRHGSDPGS

| SMILES | hERG current change (%, negative = inhibition) at 10uM |
| --- | --- |
| COc1ccc(C(=O)OCC(=O)NC2CC2)cc1S(=O)(=O)N(C)Cc1ccccc1 | -53.8% |
| COc1ccc2cc1Oc1ccc(cc1)C[C@H]1c3cc(c(OC)cc3CCN1C)Oc1c(OC)c(OC)cc3c1[C@H](C2)N(C)CC3 | -37.4% |
| CC(NCC(O)c1ccc([N+](=O)[O-])cc1)C12CC3CC(CC(C3)C1)C2 (stereo not drawn) | -69.4% |
| Cc1sc(NC(=O)c2ccc(Br)s2)c(C(N)=O)c1C | 17.5% |
| COc1cc(/C=N/NC(=O)Cc2ccccc2)cc([N+](=O)[O-])c1O | 10% |
| O=C(Nc1ccc(C(=O)N2CCN(c3ccccc3)CC2)cc1)C1=CSCCO1 | -39.8% |
| Cn1nc(C(=O)N2CCCC2)c2ccccc2c1=O | 23% |
| COc1ccc(S(=O)(=O)N2CCC3(CC2)OCCN3S(=O)(=O)c2cccs2)cc1 | -23.8% |
| COCCn1c(C)cc(/C=N/NC(=O)c2cc3ccccc3cc2O)c1C | 10.3% |
| O=C(c1ccc(COc2ccc3ccccc3c2)o1)N1N=C(C(F)F)CC1(O)C(F)F (stereo not drawn) | -2.62% |
| COc1ccc(CSC2=NCCN2)cc1Cl.Cl | -18.2% |
| COCCc1nnc(NC(=O)Cc2ccccc2)s1 | 4.67% |
| O=C(Cn1nnc(-c2ccncc2)n1)N1CCc2ccccc21 | 15.2% |
| CCOC(=O)C1CCN(Cc2cn[nH]c2-c2ccc(C)cc2)CC1 | -51.8% |
| COc1ccc(OC)c(S(=O)(=O)N2CCN(Cc3ccccc3)CC2)c1 | 2.05% |
| Cc1ccccc1C(=O)N1CCN(CCNC(=O)C(=O)Nc2ccc(Br)cc2)CC1 | -68.8% |
| Cc1cc(C(=O)NNC(=O)c2ccccc2[N+](=O)[O-])c(C)o1 | 11.2% |
| CCOc1ccc2[nH]c(=O)c(CN(CCOC)C(=O)N3CCOCC3)cc2c1 | 13.5% |
| COc1ccc(S(=O)(=O)N2CCCN(CCC(=O)Nc3cccc(C(F)(F)F)c3)CC2)cc1 | -69.6% |
| Nc1cncc(C(=O)O)c1 [26671297] | 4.06% |
| O=C(C1CCC1)N1CCN(c2ccc(Cl)cc2)CC1 | -5.33% |
| COCOc1ccc(C=O)c(O)c1 | 7.21% |

| SMILES | hERG current change (%, negative = inhibition) at 10uM |
| --- | --- |
| CCOC(=O)c1[nH]cnc1C(=O)Nc1cccc(OC)c1 | 2.14% |
| COC(=O)Oc1ccc(/C=N/NS(=O)(=O)c2ccccc2)cc1OC | 21.2% |
| CCc1nn(C(C)C(=O)NCCN2CCN(c3cccc(C)c3C)CC2)c(=O)c2cc3occc3n12 (stereo not drawn) | -65.3% |
| CCOC(=O)c1cnc2c(OC)cccc2c1N1CCN(c2ccc(OC)cc2)CC1 | -47.1% |
| CCOC(=O)C1(CCc2ccccc2)CCN(C2CCSCC2)CC1 | -76.3% |
| COc1ccccc1CNC(=O)CNC(=O)[C@@H]1Cc2ccccc2CN1 | 1.14% |
| O=C(CNC(=O)c1cccs1)Nc1ccncc1 | 8.67% |
| c1ccc(-n2nnnc2NC2CCCCC2)cc1 | 11% |
| COc1ccc(CCn2c(N)c(C(=O)NCc3ccco3)c3nc4ccccc4nc32)cc1 | 0.65% |
| CCN(CC)c1ccc(CNc2nc3ccccc3n2CC)cc1 | -23.5% |
| COc1ccc(CN2CCN(C(C)C(=O)N(C)Cc3cccc(F)c3)CC2)cc1OC.O=C(O)C(=O)O (stereo not drawn) | -61% |
| CCCc1cc(Nc2ccccc2)n2ncnc2n1 | 2.69% |
| CCCOc1cccc(-c2cc(C(=O)N/N=C/c3ccccn3)c3ccccc3n2)c1 | 0.224% |
| CCCn1c(=N)c(S(=O)(=O)c2ccccc2)cc2c(=O)n3ccccc3nc21 | -15.6% |
| OC(c1cc(-c2ccc(Cl)cc2)nc2ccccc12)C1CCCCN1 (stereo not drawn) | -52.6% |
| Cl.O=C(Cc1ccccc1)NC1CCN(Cc2ccccc2)CC1 | 1.21% |
| Cn1c(CN2CCCC(C(=O)c3ccc4c(c3)OCO4)C2)nc2ccccc21 (stereo not drawn) | -70.5% |
| CN(C)S(=O)(=O)N1CCC(c2ccc(F)cc2)C(COc2ccc3c(c2)OCO3)C1 (stereo not drawn) | 10.2% |
| NC(=O)CC(NC(=O)c1ccccc1)c1ccc(NC2CCCC2)c([N+](=O)[O-])c1 (stereo not drawn) | 5.39% |
| CC(C)c1ccc(N2C(=NC(=O)C3CCCO3)SC3CS(=O)(=O)CC32)cc1 (stereo not drawn) | -9.87% |
| CC(C1CC2CCC1C2)N1CC(O)=C(c2nc3ccccc3[nH]2)C1=N (stereo not drawn) | -17.9% |
| CNCC(O)CN(c1ccccc1)c1ccccc1 (stereo not drawn) | -39.8% |

| SMILES | hERG current change (%, negative = inhibition) at 10uM |
| --- | --- |
| Cc1cc(C)c(/C=C(\C#N)S(=O)(=O)c2ccccc2)[nH]1 | 11% |
| Cc1cccc(C)c1OCC(=O)Nc1ccc(N2CCOCC2)cc1 | -4.13% |
| CCOC(=O)C(Sc1nnc2c3ccccc3n(CC)c2n1)C(=O)OCC | -28.7% |
| C/C(=N\NC(=O)CN1CCN(Cc2ccccc2)CC1)c1ccncc1 | -35.8% |
| Cc1cc(=O)[nH]c(Nc2ccc(Cl)cc2)n1 | 15% |
| Cn1nccc1NC(=O)Nc1cccc(Cl)c1Cl | 16.5% |
| COc1ccc(F)cc1C(=O)C1CCCN(C(=O)CSc2ccccn2)C1 (stereo not drawn) | -7.26% |
| COc1ccccc1NC(=O)Nc1cccc(C(=O)O)c1 | 17.5% |
| O=C1CC(N2CCC(c3nc4ccccc4o3)CC2)C(=O)N1Cc1cccs1 (stereo not drawn) | -30.9% |
| Cn1nnnc1SCC(=O)N1CCN(c2ccc(Cl)cc2)CC1 | -51.2% |
| N#CCCN(Cc1cccnc1)C(=O)Nc1ccc(Cl)c(Cl)c1 | -26% |
| O=C(Nc1cccc(F)c1)C1CCN(C(=O)c2ccccc2Cl)CC1 | -8.66% |
| COc1ccc(OCC(=O)Nc2ccccc2Cl)cc1 | 13.7% |
| O=C1CC[C@H](O)CCN1[C@H](CSc1ccccc1)Cc1ccccc1 | -21.7% |
| O=C(NCc1ccc(F)cc1)NC(=O)c1ccc(Cl)cc1 | 8.5% |
| Cc1cc(Br)ccc1NC(=O)CN(C)C(=O)C1CSC2(C)CCC(=O)N12 (stereo not drawn) | 11.5% |
| COc1ccc(C(=S)N2CCOCC2)cc1OC(=O)c1cc(OC)c(OC)c(OC)c1 | 16.2% |
| O=C1CC(c2ccccc2)CC(O)=C1C=NCCN1CCN(C(=O)Cc2ccccc2)CC1 (stereo not drawn) | -53% |
| COc1cccc(NC(=O)Cn2c(=O)n(C)c(=O)c3sc4c(c32)COC(C)(C)C4)c1 | 6.82% |
| O=C(Nc1ccc(CN2CCCCC2)cc1)c1c(F)c(F)c(F)c(F)c1F | -56.5% |
| CC(=O)N1c2ccc(S(=O)(=O)N3CCC(C(=O)NCc4ccc(N(C)C)cc4)CC3)cc2CC1C (stereo not drawn) | 18.8% |
| O=C(CN1CCNC(=O)C1)NCCc1ccc(Cl)cc1Cl | 1.45% |

| SMILES | hERG current change (%, negative = inhibition) at 10uM |
| --- | --- |
| CCOc1ccc(C(=O)Nc2ccc(S(=O)(=O)Nc3cc(C)on3)cc2)cc1 | -9.73% |
| COc1ccc(C)c2sc(N(CCN(C)C)C(=O)c3ccc4ccccc4c3)nc12.Cl | -20.7% |
| COCCCn1c(SCC(=O)OC2CCCCC2)nnc1-c1ccco1 | -56% |
| CCc1ccc(C(=O)CN(C#N)c2nc(C)cc(C)n2)cc1 | -75.6% |
| Cc1noc(/C=C/c2nn(C)cc2Cl)c1[N+](=O)[O-] | 16.6% |
| CC(C)[C@H](NC(=O)[C@H]1N2C(=O)c3ccccc3C2SC1(C)C)C(=O)NCc1ccco1 (stereo partly drawn) | 2.21% |
| C=CCN(C(=O)c1ccc(Cl)cc1)c1ccccc1C(=O)NCC(=O)O | 21.1% |
| Cc1ccc(Nc2ncc3c(n2)CC(C)CC3=O)c(C)c1 (stereo not drawn) | 0.876% |
| N#Cc1ccc(NC(=O)CN2CCCCCC2)cc1Cl | -21.3% |
| CCOC(=O)CCNC(=O)N1CCC(CCOc2ccccc2)(C(=O)OCC)CC1 | -16.1% |
| Cc1cccc(C)c1NC(=O)c1ccc(CN2CCc3ccccc3C2)cc1 | 4.57% |
| O=C(O)Cn1c(=O)c2c(c3ccccc31)CCC2 | 11.9% |
| O=C(NCC(=O)N1CCN(C(c2ccccc2)c2ccccc2)CC1)c1ccc(Br)o1 | 8.38% |
| COc1cc(C(C(=O)Nc2c(C)cccc2C)N(C)C(=O)c2ccc(-n3cnnn3)cc2)ccc1O (stereo not drawn) | -67.7% |
| COc1ccc(Br)cc1CNc1ccccc1.O=C(O)C(=O)O | 9.4% |
| COc1ccc(CN2CCN(C3CCSCC3)CC2CCO)c(C)c1C (stereo not drawn) | -51.1% |
| COc1ccc(C(c2nnnn2Cc2cccs2)N2CCN(c3ccccc3F)CC2)cc1 (stereo not drawn) | 4.04% |
| O=S(=O)(c1cccc(C(F)(F)F)c1)N1CCC(CO)(CCCc2ccccc2)CC1 | -6.59% |
| COc1ccc2ccccc2c1CNC(C)c1ccccc1.O=C(O)C(=O)O (stereo not drawn) | -44.4% |
| COC(=O)Cn1c(=NC(=O)c2nc3ccccc3s2)sc2cc(S(C)(=O)=O)ccc21 | -65.2% |
| CC(C)CCn1c(=O)c2ccccc2n2c(CN(C)Cc3ccccc3)nnc12 | -80.7% |
